Screening data as filed in PubChem.
HP1b binding inh: HTS for Inhibitors of HP1-beta Chromodomain Interactions with Methylated Histone Tails. Potency, µM (titrated, usually from 114 µM), inactives show at the highest dose activity change, negative = inhibition, hits mostly inhibitors. 390,000 tested, 0.56% active. Chromobox protein homolog 1 (Homo sapiens), P83916. AlphaScreen HP1-beta / biotin-H3K9me3 peptide binding. AID 540317, 2011; further: potency means the concentration at half of the fitted maximal effect; nearly all actives have a fitted effect of over 70% in size
Target sequence (P83916 whole entry, looked up): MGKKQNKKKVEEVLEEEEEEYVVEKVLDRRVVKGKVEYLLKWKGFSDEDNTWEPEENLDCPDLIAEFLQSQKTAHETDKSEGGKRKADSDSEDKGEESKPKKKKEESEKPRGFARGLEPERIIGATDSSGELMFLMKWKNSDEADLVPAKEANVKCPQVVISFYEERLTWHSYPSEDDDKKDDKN
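HP1-beta protein (50 nM final) preincubated 30 min at room temperature with biotinylated H3(1-18)K9me3 peptide (50 nM) in PBS pH 7.4, 0.01% Tween-20, then compound added for 30 min. AlphaScreen streptavidin donor/nickel chelate acceptor beads (10 ug/mL final), 30 min dark, luminescence read.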
CtBP-E1A blk: qHTS Assay for Inhibitors of the CtBP/E1A Interaction. AID 651724, 2012. 340,000 tested, 0.49% active. AlphaScreen GST-E1A/His-CtBP binding, 1536-well; hits give low values. activity change, % (concentration not given with the values). CtBP / adenovirus E1A interaction (AlphaScreen); in the data active means activity change below about -65%; inconclusive means mostly about -30% to -63%; further: on the % scale 0 is the no-effect control and ±100 the full control effect
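AlphaScreen with 125 nM GST-E1A and 125 nM His-CtBP (5X stocks) in Tris pH 8.0, 300 mM NaCl, BSA, Tween 20, TCEP. Compounds preincubated 2 h at 37 deg C, then glutathione donor/nickel acceptor beads added for 1 h at 37 deg C in dark.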
G9a block: qHTS Assay for Inhibitors of Histone Lysine Methyltransferase G9a; 350,000 tested, 8.8% active; Potency, µM (doses to about 102 µM), for the others: at the highest dose activity, negative = inhibition, usual class: inhibitors; G9a H3K9 monomethylation, AlphaScreen, 2 h; Histone-lysine N-methyltransferase EHMT2 (Homo sapiens), Q96KQ7; further: potency means the concentration at half of the fitted maximal effect; on the % scale 0 is the no-effect control and ±100 the full control effect; nearly all actives have a fitted effect of over 75% in size
Target sequence (Q96KQ7 913-1193 limits assumed): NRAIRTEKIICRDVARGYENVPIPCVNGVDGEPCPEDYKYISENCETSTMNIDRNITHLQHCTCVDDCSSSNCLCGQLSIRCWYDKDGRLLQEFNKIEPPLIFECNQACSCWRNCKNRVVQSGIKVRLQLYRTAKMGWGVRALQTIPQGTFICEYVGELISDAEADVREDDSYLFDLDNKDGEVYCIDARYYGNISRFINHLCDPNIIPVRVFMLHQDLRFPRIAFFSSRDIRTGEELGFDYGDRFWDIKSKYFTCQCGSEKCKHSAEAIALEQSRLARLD
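Chemiluminescent proximity detection of H3K9 monomethylation, read after 10 min bead incubation in the dark. Reaction: 20 nM G9a, 500 nM biotin-H3K9 peptide, 20 uM SAM cofactor, 2 h, room temperature, following 15 min enzyme-compound preincubation.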
JMJD2A Tudor inh: qHTS Assay for Inhibitors of JMJD2A-Tudor Domain; AlphaScreen JMJD2A-Tudor / H3K4me3 peptide binding; Potency, µM (titrated, usually from 114 µM), for inactives: at the highest dose activity change, negative = inhibition, actives largely listed as inhibitors; 390,000 tested, 4.4% active; AID 504339, 2011; further: potency means the concentration at half of the fitted maximal effect; on the % scale 0 is the no-effect control and ±100 the full control effect; nearly all actives have a fitted effect of over 50% in size
Six1-Eya2 blk: qHTS Assay for Inhibitors of the Six1/Eya2 Interaction; AlphaScreen GST-Six1/His-Eya2 binding, biochemical; hits give low values; activity change, % (concentration not given with the values); Homeobox protein SIX1 (Homo sapiens) + Protein phosphatase EYA2 (Homo sapiens), …; 360,000 tested, 0.56% active; in the data active means activity change below about -65%; inconclusive means mostly about -30% to -63%; further: on the % scale 0 is the no-effect control and ±100 the full control effect
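Homogeneous AlphaScreen proximity assay pairing GST-Six1 with His-tagged Eya2 (added as 5X mix: 250 nM and 500 nM) in 50 mM Tris pH 8.0, 300 mM NaCl, 1 mM TCEP. Glutathione donor and nickel acceptor beads; 1 h, 37 °C, dark.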
BAZ2B inh: qHTS Assay for Inhibitors of BAZ2B | Potency, µM (top dose mostly 114 µM), for inactives: at the highest dose activity change, negative = inhibition, hits mostly inhibitors | AlphaScreen BAZ2B-H3K14Ac peptide displacement | AID 504333, 2011 | 360,000 tested, 4.4% active; further: potency means the concentration at half of the fitted maximal effect; on the % scale 0 is the no-effect control and ±100 the full control effect; nearly all actives have a fitted effect of over 60% in size
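Protein-peptide AlphaScreen: BAZ2B 50 nM, b-H3K14Ac 50 nM, 1x PBS pH 7.4 + 0.01% Tween-20. Preincubation 30 min RT; cpd 30 min RT (top 110 uM); beads 20 min RT, light-protected.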
Starred values were filed as active, the others as inactive; ? = inconclusive; nt = no result given; [ ] = remark or other dose. Shown are actives, neighbours in structure and some others; about 10% of the full set was active somewhere. Unless noted, the call rests on the fitted dose curve; in most records, active means well fitted inhibition curve with a large enough effect; inconclusive means small, poorly fitted or top-dose-only effect; inactive means no such curve, though single readings can be large or run the other way.

SMILES | HP1b binding inh | CtBP-E1A blk | G9a block | JMJD2A Tudor inh | Six1-Eya2 blk | BAZ2B inh
Cc1ccc(S(=O)(=O)N2CCCCC2)cc1NC(=O)Cc1c[nH]c2ccccc12 | -4% | -13 | -5%[59 µM] | ? | -13 | -6%
C/C(=N\O)c1ccc2c3c([nH]c2c1)CCCC3 | -15% | -15 | ? | ? | -17 | 40µM*
SC(COCc1ccccc1)CN1CCN(Cc2ccc3c(c2)OCO3)CC1 (stereo unspecified) | 5% | -15 | 22µM* | ? | -29 | ?
COc1ccc(C)cc1NC(=O)C(c1ccccc1)N1CCN(CC(=O)N2CCOCC2)CC1 (stereo unspecified) | 21% | 2 | 45µM* | -12% | -4 | -15%
O=C(CCC(=O)N1CCSc2ccccc21)NCc1ccccc1Cl | 43% | nt | 9%[59 µM] | -2% | nt | -18%
O=c1[nH]cnc2nc[nH]c12 | nt | nt | -5%[12.7 µM] | nt | nt | nt
CC(=O)c1ccc(NC(=O)C(C)Sc2nnc(-c3ccncc3)n2C2CC2)cc1 (stereo unspecified) | 1% | 2 | nt | ? | -9 | nt
COc1cc(NC(=O)COC(=O)c2n[nH]c3ccccc23)c(C)cc1[N+](=O)[O-] | 34% | nt | -12% | -6% | -7 | -25%
CN(C)c1ccc(N=c2sc3ccccc3n2C)cc1 | 10µM* | 44 | ? | 10µM* | -84* | 7.9µM*
S=C(N/N=C/c1ccccc1)N1CCOCC1 | 20% | -12 | ? | 89µM* | -13 | ?
NCCCN(Cc1ccc(Cl)c(Cl)c1)c1ccccn1 | -2% | nt | nt | -31% | nt | nt
Cc1ccc2nc(-c3cccc(Cl)c3)c(Nc3ccc4c(c3)OCO4)n2c1 | 31% | nt | ? | -16% | nt | nt
CCN(CC)C(=O)c1[nH]cnc1C(=O)Nc1ccc(Cl)cc1 | 37% | 1 | -3%[0.501 µM] | -33% | -1 | 50µM*
COc1ccccc1/C=C/C=N\N1CCN(Cc2ccccc2Cl)CC1 | ? | 9 | 14µM* | 20µM* | ? | 40µM*
COc1ccc(OCCn2ccnc2)cc1 | 33% | 7 | -9%[0.501 µM] | 4% | 2 | -10%
CCc1ccccc1OCC(=O)NNCC(=O)Nc1cccc(C#N)c1 | 18% | nt | -44%[12.7 µM] | -18% | -5 | 4%
Cc1ccccc1NS(=O)(=O)c1ccc(F)cc1 | 37% | 6 | 7%[59 µM] | -8% | 4 | 2%
COc1ccc(N2C(=O)CC(N3CCN(c4ccc(S(C)(=O)=O)cc4)CC3)C2=O)cc1 (stereo unspecified) | 12% | -2 | 32µM* | -18% | -2 | 1%
O=C(O)Cc1sc(-c2ccc(Cl)cc2)nc1-c1ccccc1 | ? | -2 | -47%[12.7 µM] | 25µM* | 2 | 0%
CCOc1cc(N2CCOCC2)c(OCC)cc1NC(=O)CC12CC3CC(CC(C3)C1)C2 | -52% | ? | 13µM* | 45µM* | ? | 35µM*
CC(C)(C)OC(=O)NCCc1nc(NC(=O)OCc2ccccc2)sc1C(=O)O | nt | -2 | nt | nt | -3 | nt
O=C(C1CCC1)N1CCN(S(=O)(=O)c2ccc(Br)cc2Cl)CC1 | 16% | -17 | -48% | 0% | 1 | 1%
C#CCOCCOCCOCCNc1nc(N2CCN(C(=O)CCCCCCCCCCNC(=O)[C@H](CCCCN)n3cc(CCO)nn3)CC2)nc(N2CCN(C(=O)CCCCCCCCCCNC(=O)[C@H](CCCCN)n3cc(C[C@@H](C)CC)nn3)CC2)n1 | 50µM* | -18 | 14%[2.33 µM] | 22µM* | 1 | ?
COc1cc(NS(=O)(=O)c2ccc(NC(=O)COc3cccc(C)c3)cc2)nc(OC)n1 | 4% | -2 | 25µM* | -14% | -2 | 1%
N#Cc1cccc(NC(=O)CNc2cccc(S(=O)(=O)N3CCCC3)c2)c1 | 62% | -18 | -33% | -22% | 4 | 3%
SMILES | HP1b binding inh | CtBP-E1A blk | G9a block | JMJD2A Tudor inh | Six1-Eya2 blk | BAZ2B inh
C=CCn1c(O)c(C2=c3ccccc3=NC2=O)sc1=Nc1ccc(O)cc1 | ? | -4 | -28%[12.7 µM] | 22µM* | ? | 22µM*
COc1ccccc1NC(=O)C1(C)Cc2ccccc2C(=O)O1 (stereo unspecified) | 26% | -15 | 50µM* | -3% | 2 | -4%
CCc1ccc2[nH]c(=O)c(CN(CCCN3CCOCC3)C(=O)Nc3ccc(F)cc3)cc2c1 | 2% | -4 | -38%[2.33 µM] | -22% | -5 | -3%
Cc1cccc(OCC(=O)NCC(=O)N/N=C/c2cccnc2)c1 | 11% | 11 | nt | -8% | -10 | -5%
CC(N)C(=O)NC(C(=O)N1CCCC1C(=O)NC(c1ccccc1)c1ccccc1)C(C)C (stereo unspecified) | 23% | -16 | 9%[2.33 µM] | 89µM* | -2 | -3%
C[C@H](CO)N1C[C@H](C)[C@@H](CN(C)Cc2ccc3c(c2)OCO3)Oc2c(NS(C)(=O)=O)cccc2C1=O | 44% | 0 | nt | -5% | 3 | nt
CC(C)(C)c1cccc(S(=O)(=O)N2CCN(c3nc(-c4cccs4)nc4ccccc34)CC2)c1 | 32% | nt | nt | -17% | nt | nt
O=[N+]([O-])c1ccc(/C=N/n2c(C3CCCCC3)n[nH]c2=S)cc1 | -1% | -23 | ? | 89µM* | -1 | -30%
CCOc1ccc(C(=O)NC(=S)Nc2ccccn2)cc1[N+](=O)[O-] | 14% | -1 | ? | -20% | 10 | -31%
Cc1nn(C(C)C(=O)NNC(=S)Nc2ccc(F)cc2)c(C)c1[N+](=O)[O-] (stereo unspecified) | 17% | -14 | 45µM* | -16% | -2 | 0%
COc1ccc(CC(=O)NNC(=O)CSc2nnc(Cc3ccc(OC)cc3)n2-c2ccccc2)cc1 | 2% | nt | 10µM* | -19% | -3 | 5%
Cc1cc(C)n(Cc2ccc(C(=O)Nc3ccc(Br)cc3C)o2)n1 | 18% | -25 | 3%[59 µM] | -13% | 12 | -21%
CCN(CC)CCCN1C(=O)C(=O)/C(=C(/O)c2ccc(C)cc2)C1c1ccccn1 (stereo unspecified) | -1% | -2 | 14µM* | 89µM* | 0 | ?
COc1ccc(C(=O)n2nc(-c3ccco3)nc2N)cc1 | -12% | -2 | 18µM* | ? | 0 | -10%
Cn1cc(-c2cc3n(n2)CCC(=O)N3CCCC(=O)NCc2ccc(F)cc2)c2ccccc21 | 21%[57 µM] | nt | -5%[59 µM] | 1% | nt | 1%
